Experimental data: PubChem BioAssay
Calls of active or inactive are those of the source.

Tests used:
Albumin (Bos taurus) = Albumin (Bos taurus) (UniProt P02769); test: compounds binding labelled BSA control protein – biochemical, small-molecule microarray, Alexa647 label, 635/667 nm fluorescence, artefact control for SMM control protein annotation, profiling panel (AID 1118); conditions: BSA-A647 binding, fluorescence 635 nm, higher = more signal;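 further: score merges 667 nm emission intensity and signal-to-noise per printed compound spot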
Sequence of Albumin (Bos taurus) (P02769 whole entry, looked up): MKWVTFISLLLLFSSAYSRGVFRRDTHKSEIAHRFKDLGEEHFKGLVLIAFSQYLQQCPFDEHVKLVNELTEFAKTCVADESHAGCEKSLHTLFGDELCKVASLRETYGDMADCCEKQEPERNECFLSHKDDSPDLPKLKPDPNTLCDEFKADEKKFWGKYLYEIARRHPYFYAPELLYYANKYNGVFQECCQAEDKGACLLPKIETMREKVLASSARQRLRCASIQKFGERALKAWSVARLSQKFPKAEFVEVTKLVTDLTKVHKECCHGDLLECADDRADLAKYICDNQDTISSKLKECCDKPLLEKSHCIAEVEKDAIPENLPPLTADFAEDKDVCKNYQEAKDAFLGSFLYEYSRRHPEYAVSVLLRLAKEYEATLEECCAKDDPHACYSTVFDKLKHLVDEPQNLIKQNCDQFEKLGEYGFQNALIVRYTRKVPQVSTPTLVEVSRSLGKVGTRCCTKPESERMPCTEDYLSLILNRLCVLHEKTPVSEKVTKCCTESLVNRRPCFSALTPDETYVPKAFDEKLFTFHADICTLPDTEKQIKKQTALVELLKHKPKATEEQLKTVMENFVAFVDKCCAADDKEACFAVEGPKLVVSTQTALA

[1] = probe aXIP binding to arrayed compounds – biochemical, NeuroSMM set, 635/667 nm fluorescence, primary screen (AID 1119); conditions: small-molecule microarray, higher = more signal, called active from +8 up or from −8 down;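 further: probe is the protein aXip251-270 applied at 1 µg/mL to compound-printed slides; binding of probe to printed compounds measured as 667 nm fluorescence plus signal to noise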
[2] = probe aNOTCH3 binding on compound microarray – biochemical, small-molecule microarray, 635/667 nm fluorescence, primary screen (AID 1120); conditions: higher = more signal;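 further: probe is a biotin-tagged antibody raised against NOTCH3 rather than NOTCH3 protein; score merges spot fluorescence near 667 nm with spot signal to noise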
[3] = probe aNOTCH2 binding on compound microarray – biochemical, small-molecule microarray, 635/667 nm fluorescence, primary screen (AID 1121); conditions: higher = more signal;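 further: score merges feature fluorescence read at 667 nm with its signal to noise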
[4] = target: Carbonic anhydrase 2 (Homo sapiens) (UniProt P00918); test: compounds binding carbonic anhydrase 2 – biochemical, small-molecule microarray, Alexa647-labelled CAII, profiling panel (AID 1122); conditions: CAII-A647 binding fluorescence, higher = more signal
[5] = COS7 lysate on small-molecule microarray, probe aHis, 635 nm (AID 1123); conditions: COS7 cell lysate, fluorescence, higher = more signal;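 further: z-score combines 667nm fluorescence intensity with signal-to-noise per printed compound spot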
[6] = probe aLAP1 signal on lysate-treated microarray – cell lysate, small-molecule microarray, COS7 lysate, primary screen (AID 1124); conditions: probe aLAP1, fluorescence, higher = more signal;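 further: lysate comes from COS7 cells expressing LAP1 and is applied at 0.3 µg/mL; score merges spot fluorescence near 667 nm with signal-to-noise over triplicate slides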
Sam68 (KHDRBS1) = test: compounds binding KHDRBS1 protein – biochemical, small-molecule microarray, 635 nm fluorescence, primary screen (AID 1125); conditions: higher = more signal;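 further: score merges 667 nm channel intensity with signal to noise over triplicate slides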
[7] = system: Chordin-like protein 2 (CHRDL2); test: compounds binding chordin-like 2 – biochemical, small-molecule microarray, 635 nm fluorescence, primary screen (AID 1126); conditions: fluorescence 635 nm, higher = more signal;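 further: printed compound slides probed with Chrdl2 protein at 4 µg/mL for 1 h at 4 C; score merges 667 nm emission intensity with signal to noise over three replicate slides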
[8] = target: Concanavalin-A (Canavalia ensiformis) (UniProt P02866); test: compounds binding concanavalin A lectin – biochemical, small-molecule microarray, Alexa647 label, 635 nm, artefact control for SMM control protein annotation, primary screen (AID 1127); conditions: ConA-A647 binding fluorescence, higher = more signal;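 further: z combines 667 nm emission intensity with signal-to-noise across three replicate slides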
Sequence of Concanavalin-A (Canavalia ensiformis) (P02866 whole entry, looked up): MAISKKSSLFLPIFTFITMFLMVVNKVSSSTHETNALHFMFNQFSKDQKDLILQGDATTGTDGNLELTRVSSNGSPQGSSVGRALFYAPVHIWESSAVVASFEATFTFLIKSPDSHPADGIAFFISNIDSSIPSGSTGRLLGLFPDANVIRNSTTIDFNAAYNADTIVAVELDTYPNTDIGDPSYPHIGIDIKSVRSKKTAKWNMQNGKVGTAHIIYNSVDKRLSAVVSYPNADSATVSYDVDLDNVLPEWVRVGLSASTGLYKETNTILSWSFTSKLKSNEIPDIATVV

[9] = compounds binding Alexa647 anti-His antibody – biochemical, small-molecule microarray, 635 nm fluorescence, artefact control for SMM control protein annotation, primary screen (AID 1128); conditions: higher = more signal;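 further: score merges feature fluorescence with signal-to-noise for each printed compound spot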
[10] = system: Human papillomavirus type 1a E7 protein (residues 1-88); test: HPV1a E7 small-molecule binders, primary screen, biochemical, small-molecule microarray, residues 1-88, 635 nm (AID 1129); conditions: small-molecule microarray binding, fluorescence 635 nm; higher = more signal
[11] = target: Focal adhesion kinase 1 (Homo sapiens) (UniProt Q05397); test: PTK2 protein binding on printed compound slides – biochemical, small-molecule microarray, 635/667 nm fluorescence, BSA, DTT, primary screen (AID 1130); conditions: 635 nm fluorescence, higher = more signal;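 further: composite of spot emission at 667 nm and signal to noise over triplicate slides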
Sequence of Focal adhesion kinase 1 (Homo sapiens) (Q05397 whole entry, looked up): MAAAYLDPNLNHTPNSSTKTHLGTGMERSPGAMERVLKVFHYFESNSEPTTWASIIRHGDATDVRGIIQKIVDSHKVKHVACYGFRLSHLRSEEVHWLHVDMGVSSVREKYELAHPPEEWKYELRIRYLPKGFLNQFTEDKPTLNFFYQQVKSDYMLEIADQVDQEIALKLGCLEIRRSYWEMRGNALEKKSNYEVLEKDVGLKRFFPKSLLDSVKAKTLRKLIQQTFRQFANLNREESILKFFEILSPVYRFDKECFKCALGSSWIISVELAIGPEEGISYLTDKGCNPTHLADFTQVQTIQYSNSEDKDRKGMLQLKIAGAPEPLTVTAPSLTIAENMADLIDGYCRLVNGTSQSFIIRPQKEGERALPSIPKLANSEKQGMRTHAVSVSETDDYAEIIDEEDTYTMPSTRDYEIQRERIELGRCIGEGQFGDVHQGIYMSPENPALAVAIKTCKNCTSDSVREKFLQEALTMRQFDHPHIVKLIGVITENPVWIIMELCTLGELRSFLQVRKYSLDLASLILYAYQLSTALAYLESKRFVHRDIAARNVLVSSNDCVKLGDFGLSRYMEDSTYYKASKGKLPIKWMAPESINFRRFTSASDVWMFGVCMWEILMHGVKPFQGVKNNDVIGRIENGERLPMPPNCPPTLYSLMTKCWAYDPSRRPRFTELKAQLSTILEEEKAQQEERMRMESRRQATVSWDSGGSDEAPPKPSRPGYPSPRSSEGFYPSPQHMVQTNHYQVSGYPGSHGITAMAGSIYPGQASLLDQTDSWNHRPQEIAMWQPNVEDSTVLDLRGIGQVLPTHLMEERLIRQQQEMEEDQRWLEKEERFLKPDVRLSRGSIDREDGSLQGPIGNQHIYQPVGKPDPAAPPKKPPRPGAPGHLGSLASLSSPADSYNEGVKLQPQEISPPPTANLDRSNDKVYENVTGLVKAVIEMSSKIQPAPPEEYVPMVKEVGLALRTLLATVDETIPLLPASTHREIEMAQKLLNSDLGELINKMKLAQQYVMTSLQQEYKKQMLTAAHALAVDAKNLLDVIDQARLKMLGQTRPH

[12] = system: Fibrinogen (Alexa647-labelled); test: Alexa647-fibrinogen binding to printed small molecules – biochemical, small-molecule microarray, 635/667 nm fluorescence, artefact control for SMM control-protein annotation, profiling panel (AID 1131); conditions: fibrinogen-A647 binding fluorescence, higher = more signal;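 further: z-score merges 667 nm fluorescence with per-spot signal-to-noise over triplicate slides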
[13] = target: Follistatin (Homo sapiens) (UniProt P19883); test: FST protein binding to printed compounds – biochemical, small-molecule microarray, 635/667 nm fluorescence, primary screen (AID 1132); conditions: 635 nm fluorescence, higher = more signal
Sequence of Follistatin (Homo sapiens) (P19883 whole entry, looked up): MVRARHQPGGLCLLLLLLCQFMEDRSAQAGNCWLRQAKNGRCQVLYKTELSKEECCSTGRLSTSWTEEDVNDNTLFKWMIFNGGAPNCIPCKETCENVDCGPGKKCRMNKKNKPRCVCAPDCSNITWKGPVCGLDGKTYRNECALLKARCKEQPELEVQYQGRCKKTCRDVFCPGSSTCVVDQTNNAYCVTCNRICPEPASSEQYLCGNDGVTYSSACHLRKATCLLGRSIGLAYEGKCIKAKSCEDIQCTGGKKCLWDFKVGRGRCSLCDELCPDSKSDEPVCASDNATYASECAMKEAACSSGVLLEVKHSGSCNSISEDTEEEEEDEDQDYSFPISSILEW

[14] = target: Fibroblast growth factor 2 (Homo sapiens) (UniProt P09038); test: basic fibroblast growth factor binding to printed compounds – biochemical, small-molecule microarray, 635/667 nm fluorescence, primary screen (AID 1133); conditions: FGF2, fluorescence 635/667, higher = more signal
Sequence of Fibroblast growth factor 2 (Homo sapiens) (P09038 whole entry, looked up): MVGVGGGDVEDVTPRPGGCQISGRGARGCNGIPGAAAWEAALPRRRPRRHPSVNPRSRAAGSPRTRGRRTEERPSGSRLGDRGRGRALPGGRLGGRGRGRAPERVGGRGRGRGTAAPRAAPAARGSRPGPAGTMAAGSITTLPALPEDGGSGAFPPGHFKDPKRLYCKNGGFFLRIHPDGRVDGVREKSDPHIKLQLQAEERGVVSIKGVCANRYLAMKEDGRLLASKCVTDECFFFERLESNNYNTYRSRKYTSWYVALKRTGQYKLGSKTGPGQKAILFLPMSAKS

[15] = JC-1 mitochondrial potential readout, lung cancer cells – cell-based, A549, JC-1 fluorescence, basal, 24 h, 100 nL, profiling panel (AID 1138); conditions: higher = more signal;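 further: A549 lung adenocarcinoma cells under basal conditions with no added stimulus; test concentration not given here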
Lefty1 = Lefty1 protein binding to printed compounds – biochemical, small-molecule microarray, 635/667 nm fluorescence, primary screen (AID 1139); conditions: fluorescence 635/667, higher = more signal
[16] = system: wheat germ agglutinin (Triticum aestivum), Alexa647-labelled; test: Alexa647-WGA lectin binding to printed small molecules – biochemical, small-molecule microarray, 635/667 nm fluorescence, artefact control for SMM control-protein annotation, profiling panel (AID 1140); conditions: WGA-A647 binding, 635 nm fluorescence, higher = more signal;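 further: score merges 667 nm feature emission with signal to noise over triplicate slides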
[17] = target: Luciferin 4-monooxygenase (Photinus pyralis) (UniProt P08659); test: inhibition of purified Photinus pyralis luciferase – biochemical, luminescence, purified enzyme, 2006 set, primary screen (AID 1141); conditions: purified firefly luciferase, SteadyGlo luminescence, 30 min; higher = more signal, called active from +8 up or from −8 down;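 further: cell-free assay with purified firefly luciferase at 100 ng per well in PBS; test concentration not given here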
Sequence of Luciferin 4-monooxygenase (Photinus pyralis) (P08659 whole entry, looked up): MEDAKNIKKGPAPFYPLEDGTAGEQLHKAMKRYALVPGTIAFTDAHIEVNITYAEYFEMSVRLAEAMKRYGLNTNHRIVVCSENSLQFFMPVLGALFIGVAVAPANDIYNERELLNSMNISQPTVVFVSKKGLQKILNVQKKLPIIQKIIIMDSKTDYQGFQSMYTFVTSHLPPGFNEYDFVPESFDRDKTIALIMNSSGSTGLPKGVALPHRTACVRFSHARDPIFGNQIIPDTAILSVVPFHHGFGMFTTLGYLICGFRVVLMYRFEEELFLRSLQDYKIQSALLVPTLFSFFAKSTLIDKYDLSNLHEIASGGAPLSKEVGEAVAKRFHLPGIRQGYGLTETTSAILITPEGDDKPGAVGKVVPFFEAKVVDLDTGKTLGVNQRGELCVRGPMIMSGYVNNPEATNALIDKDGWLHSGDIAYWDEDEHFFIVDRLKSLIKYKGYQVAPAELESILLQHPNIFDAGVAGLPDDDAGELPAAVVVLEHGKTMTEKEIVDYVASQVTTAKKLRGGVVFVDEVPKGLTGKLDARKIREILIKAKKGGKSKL

Row | Structure (SMILES) | composite z-score (Albumin (Bos taurus)) | composite Z-score [1] | composite z-score [2] | composite z-score [3] | composite z-score [4] | composite z-score [5] | composite z-score [6] | composite z-score (Sam68 (KHDRBS1)) | composite z-score [7] | composite z-score [8] | composite z-score [9] | composite z-score [10] | composite z-score [11] | composite z-score [12] | composite z-score [13] | composite z-score [14] | z-score [15] | composite z-score (Lefty1) | composite z-score [16] | z-score [17]
1 | COC(=O)[C@H](C)NC(=O)CCC1CC(OC(=O)NCc2cccc3ccccc23)CC2(CCCC(COC(=O)NCc3cccc(C(F)(F)F)c3)O2)O1 (stereo not given in full) | 0.845 | 0.15 (inactive) | 0.106 | -0.0846 | 0.15 | 1.78 | 0.0331 | 1.31 | 0.293 | 1.12 | 1.12 | 0.818 | 0.0625 | 0.83 | 0.928 | 0.657 | 1.43 | 0.526 | 0.48 | -0.552 (inactive)
2 | CO[C@H]1COC(=O)CC=C[C@@H](C)COC(=O)[C@H]2CCCN2C(=O)CC=C[C@H]1C | -0.893 | 0.297 (inactive) | -0.122 | -0.166 | -0.516 | -0.916 | 0.449 | 0.536 | 1.19 | -0.923 | -0.19 | -1.54 | -0.0701 | -1.05 | 1.46 | 1.96 | 1.06 | 1.68 | -0.604 | -1.32 (inactive)
3 | CCOC(=O)[C@H](Cc1ccccc1)NC(=O)CCC1CC(OC(=O)NCc2cccc3ccccc23)CC2(CCCC(COC(=O)NCC3CCCCC3)O2)O1 (stereo not given in full) | -0.112 | 0.878 (inactive) | 0.0713 | -0.123 | 0.0394 | 0.745 | 0.395 | 1.18 | 0.54 | 0.702 | 1.05 | 1.06 | 0.289 | 0.923 | 0.421 | 0.754 | 0.624 | 0.826 | -0.264 | 0.632 (inactive)
4 | CON=C(C)CCN1CCCCc2nc(C)c(C)cc21 | -0.16 | 0.414 (inactive) | 0.245 | 0.0207 | 0.53 | -0.0845 | -0.244 | 0.119 | 0.873 | -0.116 | 0.229 | -0.27 | 0.145 | 0.582 | 0.925 | 0.644 | 1.19 | 1.05 | 0.495 | -0.518 (inactive)
5 | CC(C)[C@@H](OCc1ccccc1)[C@H](C)C=NO[C@@H](C)c1cn([C@H](CO)Cc2ccccc2)nn1 | 0.449 | -0.0527 (inactive) | 0.209 | -0.146 | -0.227 | -0.205 | -0.0074 | 0.706 | 0.191 | -0.36 | 0.08 | -0.147 | -0.0232 | -0.157 | -0.0854 | 0.346 | -1.02 | 0.249 | 0.0578 | -0.197 (inactive)
6 | C[C@H]1CC[C@@H](C(=O)O)N[C@@H]1c1ccc(C#Cc2ccccc2)cc1 | 0.213 | 0.142 (inactive) | 0.0876 | -0.0907 | 0.863 | 0.803 | 0.707 | 1.22 | 1.34 | 1.1 | 1.53 | 1.06 | 0.454 | 0.918 | 1.07 | 0.551 | -2.02 | 0.608 | 1.11 | -9.82 (active)
7 | CCOC(=O)[C@H](Cc1ccccc1)NC(=O)CCC1CC(OC(=O)NCc2cccc3ccccc23)CC2(CCCC(COC(=O)NCCc3ccc(Cl)cc3)O2)O1 (stereo not given in full) | 0.278 | -0.413 (inactive) | -0.296 | -0.203 | 0.349 | 0.37 | -0.126 | 1.08 | 0.253 | 1.03 | 0.486 | 0.791 | 0.222 | 0.78 | 0.461 | 0.344 | -0.243 | 0.414 | 0.556 | 1.36 (inactive)
8 | COc1ccc(O[C@H]2C=C[C@@H](c3ccccc3)O[C@@H]2CON=C2c3cc(OC)ccc3O[C@H](c3cccc(OC)c3)[C@H]2O)cc1 | 0.322 | -0.222 (inactive) | -0.122 | -0.255 | 0.417 | 0.567 | 1.15 | 0.164 | 0.171 | -0.996 | -0.622 | 0.463 | 0.121 | -0.413 | 0.618 | 1.63 | 0.0904 | 1.1 | 0.701 | 1.16 (inactive)
9 | CCOC(=O)NN=C1C[C@@H](O)[C@@H](O)[C@@H]2[C@@H]3C(=O)N(C[C@@H]4CCCO4)C(=O)[C@@H]3CC[C@H]12 | 0.34 | -0.161 (inactive) | -0.0057 | -0.15 | -0.144 | 0.19 | 0.299 | 0.31 | 0.245 | 0.111 | 0.57 | 0.317 | 0.43 | 0.835 | 0.308 | 0.342 | -0.311 | 0.293 | 0.0337 | 0.515 (inactive)
10 | COc1ccc(COC(=O)NN=C2C[C@@H](O)[C@@H](O)[C@@H]3[C@@H]4C(=O)N([C@@H](C)c5ccccc5)C(=O)[C@@H]4CC[C@H]23)cc1 | 0.434 | -0.259 (inactive) | 0.24 | 0.867 | -0.277 | 0.232 | -0.266 | -0.638 | -0.217 | 0.0744 | -0.485 | -0.521 | -0.393 | -0.137 | -0.528 | -0.509 | -0.419 | -0.794 | 0.271 | 0.779 (inactive)
11 | CC(C)[C@H](NC(=O)OC(C)(C)C)[C@@H](O)CC(=O)C(C)(C)C | -0.269 | -0.382 (inactive) | -0.178 | -0.152 | -0.163 | 0.163 | -0.0769 | -0.0938 | 0.591 | 0.188 | -0.007 | -0.195 | -0.402 | 0.0622 | 0.359 | 0.516 | 0.109 | 0.627 | -0.0466 | 0.0879 (inactive)
